Data reported in the supplement of paper PMC10338343.
± gives the standard deviation. In all, about 8,200 sequences were measured (“pre-steady-state target cleavage rate”: median about 0.024, highest 2% from about 1.3 on). Only a selection was taken, and the highest values are over-represented in it overall.

Tested on: MIWI (PIWIL1) piRISC loaded with L1MC piRNA (30 nt)
Experiment: pre-steady-state target cleavage rate (min^-1); MIWI and MILI are mouse PIWI proteins and EfPiwi is from a freshwater sponge; tags in brackets are library labels; higher = faster piRNA-guided slicing of the target
Settings: guide: L1MC piRNA 5'p-UAACUAAAUACUAUGCAAGCUGUAGGUCCU
Description: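 Cleave-'n-Seq: a library of target RNAs (target site embedded in constant flanks, ACAGCATTCCGCGTTAGTGATATCCG... 5' flank; DNA-blocked outside the site) at 0.1 nM was incubated with 1 nM active mouse MILI or MIWI piRISC (synthetic 5'-monophosphorylated piRNA guide) with or without 500 nM mouse GTSF1 at 33 °C for 1 min to 16 h. Uncleaved targets were sequenced and normalised to non-target controls, and the pooled three trials were fitted to a burst-and-steady-state model to give the pre-steady-state cleavage rate (min^-1; k3 is constrained to at most 1e-4). Sequence is the target site only; target names encode pairing extent (gX:gY) and contiguous / 1-mismatch / 2-mismatch / bulge geometry. Fits with R² ≤ 0 are excluded.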

[1] = auxiliary factor: 500 nM mouse GTSF1
[2] = auxiliary factor: none (no GTSF1)

Row | Sequence | pre-steady-state target cleavage rate [1] | pre-steady-state target cleavage rate [2]
1 | ACGACCUACAGCUUGCAUAGUAUUUUCAAA | 0.618 ± 0.067 | 0.00505 ± 0.004
2 | UCCUGGAUCAGCAUGCAUAGUAUUUACAAA | 0.156 ± 0.034 | –
3 | UCCUGGUACAGCUUGCAUAGUAUUUUGAUA | 0.166 ± 0.031 | 0.00994 ± 0.0034
4 | UGGACCACAGCUUGCAUAGUAUUUAGUUA | 1.47 ± 0.083 | 0.0744 ± 0.015
5 | UCCACCUACAGCGUGCAUAGUAUUUAGUUA | 1.06 ± 0.04 | 0.0325 ± 0.0056
6 | AGGACCAACUGCUUGCAUAGUAUUUAGUUA | 1.22 ± 0.056 | 0.0799 ± 0.014
7 | AGGUGGUACAGCUUGCAUAGUAUUUAGUUA | 1.36 ± 0.057 | 0.0811 ± 0.015
8 | UCCUGGAACAGCUUGCAUAGUUUAUAGUUA | 0.0662 ± 0.011 | 0.0101 ± 0.003
9 | UGGACCAACAGCUAGCAUAGUAUUUAGUUA | 1.36 ± 0.059 | 0.0347 ± 0.0073
10 | UGGACCAUCAGCUUGCAUAGUAUUUAGUUA | 1.44 ± 0.056 | 0.101 ± 0.019
11 | UCCUGGAACAGCUUGCUUAGUAAUUAGUUA | 0.485 ± 0.041 | 0.0141 ± 0.0051
12 | UGGACCUACAGCUGUGCAUAGUAUUUAGUUA | 1.28 ± 0.11 | 0.0389 ± 0.0098
13 | UCCUGGAAGAGCUUCCAUAGUAUUUAGUUA | 0.255 ± 0.058 | –
14 | UCCUGGAACAGCUUGCAAUGUAUUUAGUAA | 0.146 ± 0.018 | 0.00598 ± 0.003
15 | UCCUGGAUCAGCUUGCUAUAGUAUUUAGUUA | 0.00584 ± 0.0043 | –
16 | UCCAGGUACAGCUUGCAUAGUAUUUAGUUA | 1.09 ± 0.04 | 0.0764 ± 0.011
17 | AGGACCUAAGCUUGCAUAGUAUUUAGUUA | 1.05 ± 0.071 | 0.0685 ± 0.013
18 | AGGACCUACAGCUUGCAUAGUAUUUAGUA | 0.795 ± 0.042 | 0.0502 ± 0.014
19 | UCCUGCUACAGCAUGCAUAGUAUUUAGUAA | 0.655 ± 0.063 | 0.00614 ± 0.0024
20 | UCGACCUACUGCUUGCAUAGUAUUUACUUA | 0.278 ± 0.017 | 0.0322 ± 0.0038

Row | Sequence | pre-steady-state target cleavage rate [1] | pre-steady-state target cleavage rate [2]
21 | UGGAGCUUCAGCUUGCAUAGUAUUUAGUUA | 1.34 ± 0.048 | 0.0706 ± 0.01
22 | AGGACCUGACAGCUUGCAUAGUAUUUAGUUA | 1.17 ± 0.07 | 0.067 ± 0.011
23 | UCCACCUACAGCGUUGCAUAGUAUUUAGUUA | 1.03 ± 0.13 | 0.0279 ± 0.005
24 | UCGUCCUACAGCUUGCAUAGUAAUUAGUUA | 0.874 ± 0.027 | 0.0282 ± 0.006
25 | AGGACCUACUGCUUCCAUAGUAUUUAGUUA | 0.069 ± 0.011 | 0.00657 ± 0.0012
26 | UCCACCUUCAGCUUGGAUAGUAUUUAGUUA | 1.15 ± 0.033 | 0.0456 ± 0.0083
27 | UCCUGGAACAGCAUGCAUAGUAUUUACUUA | 0.446 ± 0.045 | 0.0279 ± 0.0094
28 | UCGUCCUACAGCAUGCAUAGUAUUUAGUUA | 1.26 ± 0.047 | 0.0282 ± 0.0049
29 | UCCUGGAUGUGCAUGCAUAGUAUUUAGUUA | 0.13 ± 0.014 | 0.00793 ± 0.0025
30 | UCCUGGAUGUGCUUGCAUAGUAUUUUGAAA | 0.0177 ± 0.0092 | 0.00406 ± 0.0024
31 | UCGACCUACAGCUUGCAUGGUAUUUAGUUA | 1.73 ± 0.084 | 0.0512 ± 0.011
32 | UCGAGGAACAGCUUGCAUAGUAUUUAGUUA | 1.02 ± 0.076 | 0.057 ± 0.011
33 | AGCUGCUACAGCUUGCAUAGUAUUUAGUUA | 1.49 ± 0.07 | 0.0697 ± 0.012
34 | UCCUGGUUCAGCUAGCAUAGUAUUUAGUUA | 0.872 ± 0.045 | 0.0169 ± 0.004
35 | UCCUGGAUGAGCUUGCAUAGUAUUAUGAAA | 0.0112 ± 0.0054 | –
36 | UCCACCUACAGCUUGCAUAGAAUUUACAAA | 0.308 ± 0.054 | –
37 | UCCUGGAUCAGCUUUGCAUAGUAUUUAGUUA | 1.05 ± 0.053 | 0.0153 ± 0.004
38 | AGGACCUACAGCUUGCUAUAGUAUUUAGUUA | 0.137 ± 0.037 | –
39 | UCGACCUUACAGCUUGCAUAGUAUUUAGUUA | 1.47 ± 0.057 | 0.091 ± 0.02
40 | UGGUCCUACUGCUUGCAUAGUAUUUAGUUA | 1.22 ± 0.05 | 0.0687 ± 0.01

Row | Sequence | pre-steady-state target cleavage rate [1] | pre-steady-state target cleavage rate [2]
41 | UCCUCCUACACCUUGCAUAGAAUUUAGUUA | 0.341 ± 0.082 | 0.00682 ± 0.0023
42 | UCCUGGAUGUGCUUUGCAUAGUAUUUAGUUA | 0.251 ± 0.022 | 0.0142 ± 0.0043
43 | UCGACCUCACAGCUUGCAUAGUAUUUAGUUA | 1.38 ± 0.05 | 0.0855 ± 0.017
44 | UCGACCUACAGCUUGGAUAGUAUUUAGUUA | 1.72 ± 0.055 | 0.0599 ± 0.01
45 | UGGACCAACAGCUUCCAUAGUAUUUAGUUA | 0.0364 ± 0.0068 | 0.00383 ± 0.0016
46 | UCCUGGAACAGCUUGCAUAGUAUUAUCUUA | 0.141 ± 0.028 | 0.00408 ± 0.0029
47 | UCCACCUACCGCUUGCAUAGUAUUUAGUUA | 1.11 ± 0.05 | 0.0544 ± 0.0086
48 | UCGUACCUACAGCUUGCAUAGUAUUUAGUUA | 0.909 ± 0.034 | 0.0778 ± 0.016
49 | UCCUGGAUGAGCUUGCAAAGUAUUAAGUUA | 0.331 ± 0.035 | 0.00974 ± 0.0037
50 | UCCUGGUACACCUUGCAUAGUAUUUAGUAA | 0.334 ± 0.078 | 0.0104 ± 0.0044
51 | UGGAGCUACAGCAUGCAUAGUAUUUAGUUA | 1.14 ± 0.042 | 0.0429 ± 0.0078
52 | UCGUCCUACAGCUUGGAUAGUAUUUAGUUA | 1.56 ± 0.048 | 0.0586 ± 0.0084
53 | UCCACCUACAGCUUGCGUAGUAUUUAGUUA | 1.26 ± 0.049 | 0.0423 ± 0.0094
54 | UCCUGCUUACAGCUUGCAUAGUAUUUAGUUA | 1.48 ± 0.13 | 0.0826 ± 0.02
55 | UCCACCUAGAGCUUGCAUAGUAUUUAGUUA | 0.593 ± 0.06 | 0.0282 ± 0.0051
56 | UCCAGGAACAGCUUGCAUAGUAUUUACAAA | 0.328 ± 0.041 | 0.00665 ± 0.0019
57 | AGGACGAUCAGCUUGCAUAGUAUUUAGUAA | 1.02 ± 0.12 | 0.0692 ± 0.015
58 | UCCUGGUCACAGCUUGCAUAGUAUUUAGUUA | 0.818 ± 0.034 | 0.0939 ± 0.022
59 | UCCACCUCCAGCUUGCAUAGUAUUUAGUUA | 0.89 ± 0.033 | 0.0442 ± 0.0078
